# Most compounds without a hit are left out; they make up all but 1.2% or so of the library.
# p-CIP stab down: lowers stability of the mouse p/CIP coactivator protein. F442A p/CIP-EGFP cells, EGFP fluorescence, 16 h. decrease of EGFP signal, % at 10 µM. 290,000 compounds, 0.01% hits;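 active means EGFP signal decrease of at least 30% at 10 µM or well 3 SD below plate mean, unless failing retest; inactive means the rest, including hits failing retest or dose response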
# Target sequence (Q05BA5 1-1403): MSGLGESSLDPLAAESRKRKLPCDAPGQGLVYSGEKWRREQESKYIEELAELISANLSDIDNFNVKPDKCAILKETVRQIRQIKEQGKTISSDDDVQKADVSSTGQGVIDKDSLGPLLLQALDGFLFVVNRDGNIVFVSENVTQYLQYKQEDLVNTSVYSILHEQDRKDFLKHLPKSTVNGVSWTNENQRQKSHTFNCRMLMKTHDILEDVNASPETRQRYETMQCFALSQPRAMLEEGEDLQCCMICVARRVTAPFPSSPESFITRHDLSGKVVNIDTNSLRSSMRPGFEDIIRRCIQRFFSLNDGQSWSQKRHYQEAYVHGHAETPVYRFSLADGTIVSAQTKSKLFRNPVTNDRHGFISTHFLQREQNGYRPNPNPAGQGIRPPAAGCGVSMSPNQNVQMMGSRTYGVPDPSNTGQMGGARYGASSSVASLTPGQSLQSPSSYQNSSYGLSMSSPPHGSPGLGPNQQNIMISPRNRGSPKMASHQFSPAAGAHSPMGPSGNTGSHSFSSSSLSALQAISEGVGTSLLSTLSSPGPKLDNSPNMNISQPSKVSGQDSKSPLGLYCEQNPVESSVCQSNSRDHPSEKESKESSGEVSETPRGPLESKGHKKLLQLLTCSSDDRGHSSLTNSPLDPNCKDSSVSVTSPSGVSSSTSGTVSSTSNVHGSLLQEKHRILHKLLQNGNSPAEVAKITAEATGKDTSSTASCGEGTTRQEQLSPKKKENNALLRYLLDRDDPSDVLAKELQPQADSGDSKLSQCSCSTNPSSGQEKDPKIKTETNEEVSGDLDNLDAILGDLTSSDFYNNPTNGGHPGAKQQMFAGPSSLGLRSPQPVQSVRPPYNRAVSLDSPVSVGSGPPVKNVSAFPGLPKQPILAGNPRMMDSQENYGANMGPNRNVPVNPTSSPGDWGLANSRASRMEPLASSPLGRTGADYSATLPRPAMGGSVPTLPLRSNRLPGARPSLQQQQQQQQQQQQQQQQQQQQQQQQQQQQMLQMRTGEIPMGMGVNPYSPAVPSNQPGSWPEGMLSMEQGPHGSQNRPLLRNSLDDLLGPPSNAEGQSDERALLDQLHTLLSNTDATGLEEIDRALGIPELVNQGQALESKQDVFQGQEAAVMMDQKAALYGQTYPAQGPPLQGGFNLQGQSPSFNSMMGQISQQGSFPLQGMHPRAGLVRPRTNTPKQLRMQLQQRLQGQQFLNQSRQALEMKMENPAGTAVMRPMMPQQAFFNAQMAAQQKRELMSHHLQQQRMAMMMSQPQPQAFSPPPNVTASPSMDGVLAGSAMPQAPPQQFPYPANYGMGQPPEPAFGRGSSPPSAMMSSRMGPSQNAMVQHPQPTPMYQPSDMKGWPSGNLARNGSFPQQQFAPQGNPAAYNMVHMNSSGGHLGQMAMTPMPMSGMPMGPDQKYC
# VLA-4 inh: inhibition in a human VLA-4 binding assay; 330,000 compounds, 0.2% hits; inhibition, % (about 7 µM as worked out from the volumes in the protocol); VLA-4 expressing cells, ligand binding flow cytometry; AID 2557; P13612; in the data active means inhibition above about 50%
# JMJD2C inh: human JMJD2C demethylase inhibition | Q9H3R0 | GST-JMJD2C(1-420) H3K9me3 demethylation, DELFIA europium | inhibition, % at 2.35 µM | 330,000 compounds, 0.069% hits;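 active means more than half of a compound's replicate wells show inhibition beyond 50%, single wells judged on their own value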;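 further: signal counts dimethyl H3K9 product captured on neutravidin plate; 0% = median of DMSO wells and 100% = 0.3 times that DMSO median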
# GPR7 antagonist: blocks human GPR7 receptor signaling; P48145; GPR7-expressing cells, fluorescence antagonist assay; inhibition, % at 4.4 µM; 290,000 compounds, 1.1% hits; AID 1861; in the data active means inhibition above about 16%, passing the limit was not always enough;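 further: cells stimulated with the agonist NPW; 0% = agonist with vehicle and 100% = vehicle without agonist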
# * = called active by the depositor; nt = no result shown.
SMILES,p-CIP stab down,VLA-4 inh,JMJD2C inh,GPR7 antagonist
NC(=O)C1CCN(C(=O)c2cnn(-c3ccccc3)c2NC(=O)c2cccc(F)c2)CC1,10,20,75*,10
COC(=O)C1=C(C)NC2=C(C(=O)CC(c3cccs3)C2)C1c1ccsc1 (stereo not drawn),4,13,2,22*
CC(=O)CC(=O)NC(=NC1CCCCC1)Nc1nc(C)cc(C)n1,43,31,-1,21*
C=CCC[C@@H](Cc1ccc(F)cc1)C(=O)OC[C@H](Cc1c[nH]c2ccccc12)NC(=O)[C@H](CC=C)CC(=O)N(CCO)Cc1ccccc1,nt,24,nt,nt
COC(=O)CC1C(=O)NCCN1C(=O)CSc1nc2ccccc2o1 (stereo not drawn),-4,3,-36,22*
Cc1ccc(NC(=O)c2cnc(N3CCN(c4ccccn4)CC3)c3ccccc23)c(Br)c1,-9,14,14,26*
CCC(C)(C(=O)NC1CCCC1)N(Cc1cccs1)C(=O)c1ccccn1 (stereo not drawn),7,1,24,-1
NC(N)=NS(=O)(=O)c1ccc(NC(=S)NC(=O)c2ccccc2)cc1,-6,1,-10,4
O=S(=O)(c1ccc(OC(F)(F)F)cc1)N1CCCC(N2CCOCC2)C1 (stereo not drawn),-21,2,9,-18
CCCCn1c(=O)[nH]c(=O)c2c1nc(-c1cc(Cl)c(OC)c(OC)c1)n2C,-15,-3,52*,-12
COc1ccc(Nc2ncnc3sc(-c4ccccc4)cc23)cc1OC,-14,-15,54*,-8
Cn1cnnc1Sc1ccc(/C=C/C(=O)c2ccc(O)cc2)cc1[N+](=O)[O-],1,-1,-11,-8
O=C(Nc1ccccc1)Oc1cccc(Br)c1,1,3,-1,-12
OCCNc1cc(Cl)ncn1,0,-2,5,-17
CC(C)N1CCN(CC#Cc2ccccc2)CC1CCO (stereo not drawn),-6,1,-10,-9
CC(C)CN(CC(C)C)CC(O)COc1ccccc1Br (stereo not drawn),-11,15,10,-6
O=[N+]([O-])c1cc(/C=N/NC(=S)Nc2ccccc2Cl)ccc1Cl,-4,37,nt,30*
O=C(NCCNc1ccc([N+](=O)[O-])cc1)c1ccc(Cl)cc1,9,15,0,7
CCn1cc(CN2CCC(n3nccc3NC(=O)CCc3ccccc3)CC2)cn1,-9,-1,-5,-19
Cc1c(N(C(=O)c2cnccn2)C2(C(=O)NC3CCCC3)CCCCC2)c(=O)n(-c2ccccc2)n1C,5,1,-41,-21
Cc1cccc(CNc2ncnc3ccc(-c4ccccc4Cl)cc23)c1,nt,2,-6,nt
CC1CCN(S(=O)(=O)c2ccc3[nH]c(=O)[nH]c3c2)CC1,0,9,58*,-13
COc1ccc(CNC(=O)c2cc(=O)c3ccccc3o2)cc1,-7,-28,-3,-8
COCCNC(=O)CN(C(=O)c1ccc(N2CCCC2)nc1)c1ccc(F)c(Cl)c1,-6,1,7,-8
O=C(COc1ccc([N+](=O)[O-])cc1)NNC(=S)NC(=O)c1ccc(Br)cc1,-8,61*,-3,-9
SMILES,p-CIP stab down,VLA-4 inh,JMJD2C inh,GPR7 antagonist
CNC(=O)NC(=O)CSc1nnc(-c2ccco2)n1Cc1ccccc1,6,6,7,-16
O=[N+]([O-])c1ccc(-c2nc3ccc([N+](=O)[O-])cc3[nH]2)cc1,-25,10,-7,5
COc1ccc(N2CCN(C(=O)c3cc(N4C(=O)C5C6CCC(C6)C5C4=O)ccc3Cl)CC2)cc1 (stereo not drawn),0,6,0,20*
Cc1ccc(C(=O)/C=C/C(=O)c2ccc(C)cc2)cc1,3,69*,-3,20
CCOc1cc(CNCC(C)C)cc(Cl)c1OCc1ccccc1,-1,26,15,9
CCC(C)(C(=O)NC1CCCCC1)N(Cc1ccco1)C(=O)c1cnccn1 (stereo not drawn),-9,29,22,16*
O=C(Nc1ccc(F)cc1)c1nc(S(=O)(=O)Cc2ccccc2)ncc1Cl,-23,24,0,16
CCOc1ccc(NC(=O)Nc2c(C)n(C)n(-c3ccccc3)c2=O)cc1,1,6,1,-5
C=CCn1c(C(C)NC(=O)CCC)nc2ccccc21 (stereo not drawn),-2,7,3,20*
Cc1sc2nc(CN3CCOCC3)nc(NS(=O)(=O)c3cc(Cl)ccc3Cl)c2c1C,nt,2,56*,nt
COc1ccc(-c2cc(C(=O)N3CCN(S(=O)(=O)c4ccc(C)cc4)CC3)[nH]n2)cc1,-12,-23,-6,13
COc1ccc(C(=O)N2CCC(c3ccccc3)CC2)c(OC)c1OC,7,4,-13,20*
CC1(CCc2ccccc2)NC(=O)N(CC(=O)Nc2ccc3c(c2)OCCO3)C1=O (stereo not drawn),-9,-3,3,-12
O=C(C1CCN(S(=O)(=O)N2CCC3(CC2)OCCO3)CC1)N1CCN(Cc2ccccc2)CC1,-6,20,-4,21*
OC(COc1ccc2ccccc2c1Br)Cn1cnc(-c2ccccc2)c1 (stereo not drawn),-10,-12,61*,10
CCCCCCCCC(=O)NC(NC(=S)N1CCOCC1)C(Cl)(Cl)Cl (stereo not drawn),-2,-8,3,19*
N#Cc1c([N+](=O)[O-])cc([N+](=O)[O-])cc1S(=O)(=O)Cc1ccccc1,nt,0,3,nt
CC(=O)c1ccc(NC(=O)CO/N=C(\C)c2cccs2)cc1,-24,22,2,20*
CCCCNC(=S)Nc1ccc([N+](=O)[O-])cc1,-16,6,5,23*
CCOC(=O)c1c(CN2CCN(C)CC2)n(C)c2cc(Br)c(OC)cc12,-19,26,1,19*
COC(=O)c1ccc(COc2ccccc2/C=C(\C#N)C(=O)Nc2c(C)cccc2C)cc1,10,-8,1,0
NNC(=O)c1sccc1OCc1ccc(Cl)cc1Cl,-4,5,9,20*
COc1ccc(CNC(=O)c2cc3ccccc3oc2=O)cc1,1,-3,11,5
Cc1ccc(NC(=O)C2=C(c3ccccc3)S(=O)(=O)CCS2(=O)=O)cc1,11,23,0,34*
CN(C)c1ccc(/C=C(\C#N)C(=O)c2ccccc2)cc1,4,-4,-6,29*
Cc1ccc(-c2c(C(=O)N(C)Cc3ccccc3)oc(=O)c3ccccc23)cc1,-15,-5,18,19*
CC1C(=O)N2CCCc3cc(NC(=O)C(=O)NCc4ccccn4)cc1c32 (stereo not drawn),nt,7,-10,nt
Fc1ccc2nc(C3CCCCN3Cc3nc(CC4CC4)no3)[nH]c2c1 (stereo not drawn),-27,-12,-3,19*
N#Cc1cnc(NN)nc1,-7,-2,13,3
Cc1cc(C)n(C(=O)c2cccc(S(=O)(=O)N3CCCC3)c2)n1,-8,-26,9,21*
